Values joined by “and” are separate entries in the source; they are usually repeats but may differ in a detail not shown here. Equal values may be shown once. Inconclusive results are not listed. Unmarked numbers belong to inactive results. Active and inactive are the calls of the source. Calls follow the shape of the dose curve; as a rule, active = well fitted curve in the direction sought with a large enough effect; inconclusive = small, poorly fitted or top-dose-only effect, or another doubt; inactive = no such curve, though single readings can be large; an effect the other way counts as inactive or inconclusive.

The test system of one assay is KB-3-1. Nature of the assay: Cytotoxic Profiling of Annotated Libraries Using Quantitative High-Throughput Screening (AID 1296008). Also: nearly all actives have a fitted effect of over 60% in size. Also: potency is read from the fitted curve at half-maximal effect. As to max response: % is scaled to controls: 0 for no effect and ±100 for the full control effect. Conditions: Five cell lines viability, CellTiter-Glo ATP luminescence, 48-72 h; max response: active compounds read low. Put shortly: (§1)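 Compounds were pin-transferred onto cells and incubated 48 or 72 hr at 37 degree Celsius, 95% humidity. CellTiter-Glo was added, plates sat 10 min at room temperature, then ATP-coupled luminescence was imaged as the viability read-out.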
A general note: ATP-based viability assays read luminescence as a measure of living cells.

Assay [1] has as its system HaCat. The assay is described as above. Conditions: Five cell lines viability, CellTiter-Glo ATP luminescence, 48-72 h; max response: active compounds read low. Put shortly:
as §1

A further assay relates to NIH3T3. Described as above. The following applies: Five cell lines viability, CellTiter-Glo ATP luminescence, 48-72 h; max response: active compounds read low. Summed up:
as §1

The next assay deals with C33A. Nature of the assay: Primary qHTS to identify gynecologic anti-cancer compounds using libraries of approved drugs and bioactive compounds (AID 1345084). Also: % is scaled to controls: 0 for no effect and ±100 for the full control effect; nearly all actives have a fitted effect of over 55% in size. The following applies: Gynecologic cancer cell panel viability, ATPlite luminescence, 48 h; series mostly up to 57.5 µM. Put shortly: (§2)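 Cell viability after 48 h drug treatment, ATPlite luminescence readout; five doses.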
A general note: In qHTS, concentration-response curves come from the screen itself.

The test system of the next assay is CAOV3. The description is as above. Conditions: Gynecologic cancer cell panel viability, ATPlite luminescence, 48 h; series mostly up to 57.5 µM. Put shortly:
as §2

The next assay relates to CASKI. The description is as above. Conditions: Gynecologic cancer cell panel viability, ATPlite luminescence, 48 h; series mostly up to 57.5 µM. Summed up:
as §2

A further assay concerns Es-2. The description is as above. The following applies: Gynecologic cancer cell panel viability, ATPlite luminescence, 48 h; series mostly up to 57.5 µM. Summed up: as §2
For the next assay, the system named is HeLa. The assay is described as above. The following applies: Gynecologic cancer cell panel viability, ATPlite luminescence, 48 h; series mostly up to 57.5 µM. Summed up:
as §2

The test system of the next assay is Hek293T. The description is as above. Conditions: Gynecologic cancer cell panel viability, ATPlite luminescence, 48 h, control line for the selectivity index; series mostly up to 57.5 µM. Put shortly:
as §2

The subject of another assay is JEG-3. The assay is described as above. Conditions: Gynecologic cancer cell panel viability, ATPlite luminescence, 48 h; series mostly up to 57.5 µM. Summed up: as §2
The next assay concerns OV90. Described as above. The following applies: Gynecologic cancer cell panel viability, ATPlite luminescence, 48 h; series mostly up to 57.5 µM. Summed up: as §2
A further assay concerns PA-1. The assay is described as above. The following applies: Gynecologic cancer cell panel viability, ATPlite luminescence, 48 h; series mostly up to 57.5 µM. Put shortly: as §2
Assay [2] relates to HACAT. Nature of the assay: qHTS assay to identify novel small-molecules to repurpose for Merkel cell carcinoma treatment (AID 1296009). Also: nearly all actives have a fitted effect of over 60% in size. Conditions: MCC and control cell lines, CellTiter-Glo viability, 72 h; at 44.8 µM (top of the series) unless noted. Put shortly: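 Viability readout: ATP luminescence (CellTiter-Glo) after 72 hr drug exposure at 37 degree celsius. Dose-response format was 8 points for NPC and 11 points for MIPE; data normalized to in-plate controls.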

With `CC(C)(C)NC(=O)[C@H]1CC[C@H]2[C@@H]3CC=C4C=C(C(=O)O)CC[C@]4(C)[C@H]3CC[C@]12C`, the max response in the assay on KB-3-1 was -6.72%.

Regarding `COc1cc(/C=C/C(=O)NCCn2c(C(F)(F)F)cc3ccccc32)cc(OC)c1OC`, the results for the max response in the assay on HaCat [1] and with NIH3T3 were -29.1% and -23.8%, respectively. Moreover, the Potency result in the assay on C33A, with CAOV3, in the assay on CASKI, in the assay on Es-2, with HeLa and with Hek293T was “inactive” in each case. Besides, the Potency entry in the assay with JEG-3, in the assay with OV90 and in the assay with PA-1 was “inactive” throughout.

With `C=CC(=O)Nc1cc(-n2c(=O)ccc3cnc4ccc(-c5ccc(NS(C)(=O)=O)cc5)cc4c32)ccc1C`, the max response is -9.43% in the assay on HaCat [1] and -11.5% in the assay on NIH3T3. The Potency entry with CAOV3, in the assay with CASKI, in the assay with Es-2, with HeLa, with Hek293T and with JEG-3 was “inactive” each time. Besides, the Potency entry in the assay with OV90 was “inactive”.

Regarding `O=C(Nc1ccc2[nH]c(=O)oc2c1)C(=O)N1CCC(Cc2ccc(F)cc2)CC1`, the values for the max response in the assay on HaCat [1] and in the assay on NIH3T3 were 4.96% and -23.6%, respectively. The Potency entry in the assay with C33A, with CAOV3, with CASKI, with Es-2, with HeLa and in the assay with Hek293T was “inactive” throughout. In addition, the Potency result in the assay on JEG-3, in the assay on OV90 and in the assay on PA-1 was “inactive” in each case.

For `COc1ccccc1N1CCN(CC[C@@](C)(C(=O)C2CCCCC2)c2ccccc2)CC1`, the max response was -16.7% in the assay with HaCat [1] and -6.96% with NIH3T3. The Potency result in the assay with C33A, in the assay with CASKI, with Es-2, in the assay on HeLa, in the assay on Hek293T and with JEG-3 was “inactive” each time. The Potency result with OV90 and in the assay with PA-1 was “inactive” each time.

In the case of `C/C(=C(/CCO)SSCC1CCCO1)N(C=O)Cc1cnc(C)nc1N` (stereo unspecified), the max response in the assay on KB-3-1 is -15.4% and -10.3%.

Regarding `O=C(Nc1ccc(-n2nc(C(F)(F)F)cc2C(F)(F)F)cc1)c1ccncc1F`, the max response with HaCat [1] is 3.3%; in the assay on NIH3T3, 2.03%. Further, the Potency result with C33A, in the assay on CASKI, with Es-2, with HeLa, with Hek293T and with JEG-3 was “inactive” in each case. In addition, the Potency result in the assay on OV90 was “inactive”.

Consider `COc1ccc(-c2csc(NC(=O)[C@H]3CCCCN3S(=O)(=O)c3ccc(C)cc3)n2)cc1`, for which the result in the assay on HaCat [1] and with HACAT [2] was inactive. Further, the Potency result with C33A, in the assay on CAOV3, in the assay with CASKI, with Es-2, in the assay on HeLa and in the assay on Hek293T was “inactive” throughout. Besides, the Potency entry with JEG-3, in the assay on OV90 and in the assay on PA-1 was “inactive” each time.

As to `CC1(C)S[C@@H]2[C@H](NC(=O)C(C(=O)Oc3ccc4c(c3)CCC4)c3ccccc3)C(=O)N2[C@H]1C(=O)O` (stereo partly specified), the max response with KB-3-1 is 21.3%.

In the case of `C=C1[C@@H](OC(C)=O)CC[C@@]2(C)[C@@H](OC(C)=O)[C@H](OC(C)=O)C3=C(C)C[C@H](OC(=O)C(C)CC)[C@@H]([C@@H](OC(C)=O)[C@H]12)C3(C)C` (stereo partly specified), the Potency in the assay with HaCat [1] was 1.93 µM (active); in the assay with NIH3T3, 5.44 µM (active). Also, in the assay on OV90, the Potency result is “inactive”.

On to `Cc1cc(C(=O)Nc2cc(Oc3ccc4nc(NC(=O)C5CC5)cn4n3)ccc2C)n(C)n1`, for which the Potency was 18.4 µM (active) in the assay with HaCat [1] and 5.17 µM (active) with NIH3T3. Also, the Potency result in the assay on C33A, in the assay on CAOV3, in the assay with CASKI, in the assay with Es-2, in the assay on HeLa and with Hek293T was “inactive” each time. Moreover, the Potency entry in the assay with JEG-3, in the assay on OV90 and in the assay with PA-1 was “inactive” in each case.

Regarding `O=C(NCCN1CCN(c2cccc3ccc(O)cc23)CC1)c1ccc(F)cc1`, the max response is -4.85% in the assay with HaCat [1] and 3.66% with NIH3T3. The Potency entry in the assay with C33A, in the assay on CAOV3, in the assay on CASKI, in the assay with Es-2, in the assay with HeLa and with Hek293T was “inactive” each time. The Potency entry in the assay on JEG-3, with OV90 and in the assay on PA-1 was “inactive” each time.

On to `O=C(O)c1ccccc1[O-].O=C(O)c1ccccc1[O-].[Zn+2]`, for which the max response with KB-3-1 was -8.24%.

In the case of `CC(=O)S[C@@H]1CC2=CC(=O)CC[C@]2(C)[C@H]2CC[C@@]3(C)[C@@H](CC[C@@]34CCC(=O)O4)[C@H]12`, the max response with KB-3-1 was -24%.

Regarding `CCCCCCCCCCCCCCCC(=O)OC/C=C(C)/C=C/C=C(C)/C=C/C1=C(C)CCCC1(C)C`, in the assay on KB-3-1, the max response is -13.6%.

Regarding `Cc1cc(-c2cc(OC(=O)c3ccccc3)ccc2Cl)cc2nnc(Nc3ccc(OCCN4CCCC4)cc3)nc12`, the max response is 3.59% in the assay on HaCat [1] and -28.4% in the assay with NIH3T3. For the same molecule, the Potency result in the assay with C33A, in the assay on CAOV3, in the assay with CASKI, in the assay on Es-2, with HeLa and in the assay with Hek293T was “inactive” throughout. For the same molecule, the Potency result in the assay on JEG-3, with OV90 and in the assay with PA-1 was “inactive” each time.

As for `CC12CCC(OC3OC(CO)C(O)C(O)C3OC3OC(CO)C(O)C(O)C3O)CC1CCC1C2CCC2(C)/C(=C3/COC(=O)C3)CCC12O` (stereo unspecified), the max response with HaCat [1] was -19.3%; in the assay with NIH3T3, -1.69%. Further, the Potency result in the assay on CASKI, in the assay on Es-2, in the assay on HeLa, in the assay with Hek293T, in the assay with JEG-3 and in the assay with PA-1 was “inactive” each time.

In the case of `Cc1ccc(C)c(NS(=O)(=O)c2cc(C(=O)Nc3ccccc3-c3ccccc3)ccc2C)c1`, the max response with HaCat [1] was -22.2%; with NIH3T3 it was -13.7%. Moreover, the Potency entry in the assay with C33A, in the assay with CAOV3, in the assay with CASKI, in the assay with Es-2, in the assay with HeLa and in the assay on Hek293T was “inactive” throughout. Besides, the Potency result in the assay on JEG-3, in the assay on OV90 and in the assay with PA-1 was “inactive” in each case.

As for `C/C(=C(\CCOC(=O)c1ccccc1)SS/C(CCOC(=O)c1ccccc1)=C(/C)N(C=O)Cc1cnc(C)nc1N)N(C=O)Cc1cnc(C)nc1N`, in the assay with KB-3-1, the max response was -12.4%.

With `O=C(CCCN1CCC(n2c(=S)[nH]c3ccccc32)CC1)c1ccc(F)cc1`, the max response in the assay on KB-3-1 was 8.28%.

`C[C@@H](c1ccc2nccn2c1)n1nnc2ncc(-c3cnn(C)c3)nc21`: the values for the max response in the assay on HaCat [1] and in the assay on NIH3T3 were -13% and -14.7%, respectively. The Potency result in the assay with C33A, in the assay on CAOV3, with CASKI, in the assay on Es-2, with HeLa and with Hek293T was “inactive” each time. Further, the Potency result in the assay with JEG-3, in the assay on OV90 and in the assay on PA-1 was “inactive” throughout.

On to `Cc1cnc(-c2ccccc2C(C)C)nc1NCc1ccc(-n2ccnn2)cc1`, for which the values for the max response in the assay on HaCat [1] and in the assay on NIH3T3 were -29.3% and -17%, respectively. In addition, the Potency result in the assay with C33A, in the assay on CAOV3, with CASKI, in the assay with Es-2, with HeLa and with Hek293T was “inactive” each time. Moreover, the Potency entry in the assay on JEG-3, with OV90 and with PA-1 was “inactive” each time.

The record behind these values is PubChem BioAssay (NCATS).
